PubChem BioAssay AID1211 (NMMLSC, 2008)
Calls of active or inactive are those of the source. The rule behind the calls is not given here.

target: Estrogen receptor (Homo sapiens) (UniProt P03372); experiment: ERalpha ligand binders by competition, primary screen, cell-based, Cos7 ERalpha-GFP, flow cytometry (AID 1211); conditions: fluorescent ligand competition, at 10 µM, active compounds read high;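 note: 0% = DMSO vehicle wells and 100% = no E2-Alexa633 signal left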
Sequence (P03372 whole entry, looked up): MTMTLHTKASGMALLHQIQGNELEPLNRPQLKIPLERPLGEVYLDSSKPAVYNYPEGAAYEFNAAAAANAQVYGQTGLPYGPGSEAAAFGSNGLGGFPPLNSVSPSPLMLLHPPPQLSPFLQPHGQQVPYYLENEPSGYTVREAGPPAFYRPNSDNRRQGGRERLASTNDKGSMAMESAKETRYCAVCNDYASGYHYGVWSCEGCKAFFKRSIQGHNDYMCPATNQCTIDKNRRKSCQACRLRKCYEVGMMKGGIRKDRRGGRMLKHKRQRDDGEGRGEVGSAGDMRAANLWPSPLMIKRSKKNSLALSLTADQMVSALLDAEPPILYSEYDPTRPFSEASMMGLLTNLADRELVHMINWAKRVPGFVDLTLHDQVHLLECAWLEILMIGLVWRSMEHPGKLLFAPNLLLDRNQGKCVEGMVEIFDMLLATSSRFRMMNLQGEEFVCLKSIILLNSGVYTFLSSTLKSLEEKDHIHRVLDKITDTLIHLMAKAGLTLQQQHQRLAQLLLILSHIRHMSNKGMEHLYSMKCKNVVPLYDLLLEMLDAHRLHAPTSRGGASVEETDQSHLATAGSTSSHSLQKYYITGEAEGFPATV

| SMILES | inhibition of ligand binding |
| --- | --- |
| O=c1oc2cc(O)c(Cl)cc2c2c1CCCC2 | 0% (inactive) |
| COc1cc(/C=N/N2CCN(C3c4ccccc4-c4ccccc43)CC2)cc(OC)c1O | 0% (inactive) |
| COC(=O)c1ccc2c(c1)C1C=CCC1C(c1cccc([N+](=O)[O-])c1)N2 (stereo not drawn) | 10% (inactive) |
| CC1(C)CC(=O)C=C(NC2CC(C)(C)NC(C)(C)C2)C1 | 0% (inactive) |
| COc1ccc(OC)c(C2Nc3c(Cl)ccc(C(=O)O)c3C3C=CCC32)c1 (stereo not drawn) | 0% (inactive) |
| Nc1nc(N)c2sc3nc4c(cc3c2n1)CCC4 | 17% (inactive) |
| O=C(O)C1Nc2c(O)cccc2C2C=CCC12 (stereo not drawn) | 6% (inactive) |
| C=C1c2ccc(OC)cc2NC(=O)N1c1ccccc1 | 4% (inactive) |
| O=C(O)c1ccc2c(c1)C1C=CCC1C(c1cc3c(cc1Br)OCO3)N2 (stereo not drawn) | 79% (active) |
| COc1cc([N+](=O)[O-])cc2c1NC(c1ccc(Cl)cc1)C1CC=CC21 (stereo not drawn) | 46% (inactive) |
| CC1(C)Cc2[nH]c(=O)c(C(=O)O)cc2CO1 | 2% (inactive) |
| COc1cc(O)c2c(=O)c3c(OC)c(O)ccc3oc2c1 | 63% (inactive) |
| COc1ccc2c(c1)c1c3n2CCNC3CCC1 (stereo not drawn) | 25% (inactive) |
| Clc1ccc2c(c1)[C@H]1OCC[C@H]1[C@@H](c1ccco1)N2 | 0% (inactive) |
| O=C(CSc1nnc(-c2ccc(O)cc2)n1Cc1ccccc1)NNC(=O)c1ccc(Br)cc1 | 48% (inactive) |
| COc1ccc2[nH]c3c(c2c1)CCNC3C1CC=C(C)CC1 (stereo not drawn) | 0% (inactive) |
| C=CCSC1=N/C(=C\C=C\c2ccco2)C(=O)S1 | 0% (inactive) |
| COc1cc([N+](=O)[O-])cc2c1N[C@@H](c1ccc(C(=O)O)cc1)[C@H]1CC=C[C@@H]21 | 71% (active) |
| COc1cccc(C2Nc3c(F)cc(Br)cc3C3C=CCC32)c1OC (stereo not drawn) | 60% (inactive) |

| SMILES | inhibition of ligand binding |
| --- | --- |
| O=c1cc(CSc2nnnn2-c2ccccc2)nc(Nc2ccc(F)cc2)[nH]1 | 26% (inactive) |
| CCNC(=O)c1ccc2c(c1)C1C3CCC(C3)C1C(c1ccccc1)N2 (stereo not drawn) | 66% (active) |
| CCC1(CC)NC(=O)N(CC(=O)Nc2sc3c(c2C(N)=O)CCC3)C1=O | 38% (inactive) |
| CCOC(=O)N1CCc2[nH]c3ccc(C)cc3c2C1 | 6% (inactive) |
| Cc1ccc(NC(=O)CSc2nnnn2-c2ccc3c(c2)OCO3)cc1C | 33% (inactive) |
| CC(=O)OC1CC2(C)C(=O)CCC2C2CCc3cc(O)ccc3C12 (stereo not drawn) | 23% (inactive) |
| O=c1oc2cc(O)ccc2c2c1CCC2 | 0% (inactive) |
| CC(C)COc1ccc2c(c1)c1c3n2CCNC3CCC1 (stereo not drawn) | 22% (inactive) |
| Cn1c(SCC(=O)N2c3ccccc3CCc3ccccc32)nnc1-c1cc2ccccc2cc1O | 34% (inactive) |
| CCNC(=O)N1c2ccc(OCC)cc2C(C)=CC1(C)C | 10% (inactive) |
| CC1Cc2ccccc2N1C(=O)CSc1nnc(-c2ccc(S(=O)(=O)N3CCCC3)cc2)o1 (stereo not drawn) | 56% (inactive) |
| CCN(c1ccccc1)S(=O)(=O)c1ccc2[nH]cc(C(=O)NCCOC)c(=O)c2c1 | 22% (inactive) |
| N#Cc1c2c(c(=O)n3c1[nH]c1ccccc13)CCCC2 | 23% (inactive) |
| O=C(O)c1ccc2c(c1)[C@@H]1C=CC[C@@H]1[C@H](c1ccccn1)N2 | 81% (active) |
| CCOc1cc2c(c([N+](=O)[O-])c1)NC(c1ccc(Cl)cc1)C1CC=CC21 (stereo not drawn) | 0% (inactive) |
| CCOC(=O)C1=C(C)NC(=O)NC1c1ccco1 (stereo not drawn) | 56% (inactive) |
| Cn1cccc1/C=C1\SC(=O)N(c2ccc(O)cc2)C1=O | 45% (inactive) |
| c1coc(C2Nc3ccccc3C3OCCC23)c1 (stereo not drawn) | 41% (inactive) |
| Cc1ccc(S(=O)(=O)Cc2ccc(C(=O)O)o2)cc1 | 34% (inactive) |
